Source: PubChem
GLS inhibitor: glutaminase GLS (human) inhibition | O94925 | GLS enzymatic activity, qHTS titration | Potency, µM (titrated, usually from 45.5 µM), without a hit: at the top dose activity change, negative = inhibition, usual class: inhibitors | hit rate 0.21% among 410,000; further: on the % scale 0 is the no-effect control and ±100 the full control effect
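hKGA; 45 mM KH2PO4 pH 8.2 + 0.02% Tween-20; cpd via pin tool; 1 mM Gln soln; GluOx/HRP/Amplex Red; RT 30 min; fluor. t0 & final.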
G9a block: G9a (human) methyltransferase inhibition; G9a H3K9 monomethylation, AlphaScreen, 2 h; Potency, µM (series often up to 102 µM), for the others: top-dose activity, negative = inhibition, usual class: inhibitors; Q96KQ7; hit rate 8.8% among 350,000; AID 504332; further: on the % scale 0 is the no-effect control and ±100 the full control effect; nearly all actives have a fitted effect of over 75% in size
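Step 1: enzyme (final 20 nM) with compound, 15 min RT. Step 2: substrate peptide 500 nM and SAM 20 uM, 2 h RT. Step 3: anti-H3K9me1 antibody and AlphaScreen beads, 10 min, then plate read.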
BAZ2B block: blocks human BAZ2B; AlphaScreen BAZ2B-H3K14Ac peptide displacement; Potency, µM (highest dose often 114 µM), for the others: at the highest dose activity change, negative = inhibition, actives largely listed as inhibitors; hit rate 4.4% among 360,000; further: on the % scale 0 is the no-effect control and ±100 the full control effect; nearly all actives have a fitted effect of over 60% in size
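Protein-peptide AlphaScreen: BAZ2B 50 nM, b-H3K14Ac 50 nM, 1x PBS pH 7.4 + 0.01% Tween-20. Preincubation 30 min RT; cpd 30 min RT (top 110 uM); beads 20 min RT, light-protected.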
HP1b binding inh: blocks HP1-beta chromodomain binding to methylated histone tails; P83916; AlphaScreen HP1-beta / biotin-H3K9me3 peptide binding; Potency, µM (highest dose often 114 µM), without a hit: at the highest dose activity change, negative = inhibition, most hits filed as inhibitors; hit rate 0.56% among 390,000; further: nearly all actives have a fitted effect of over 70% in size
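HP1-beta protein (50 nM final) preincubated 30 min at room temperature with biotinylated H3(1-18)K9me3 peptide (50 nM) in PBS pH 7.4, 0.01% Tween-20, then compound added for 30 min. AlphaScreen streptavidin donor/nickel chelate acceptor beads (10 ug/mL final), 30 min dark, luminescence read.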
L3MBTL1 block: inhibitors of human L3MBTL1. AlphaScreen L3MBTL1–H3K9me1 peptide binding. Potency, µM (highest dose often 57.1 µM), for inactives: at the top dose activity, negative = inhibition, usual class: inhibitors. hit rate 0.66% among 230,000. AID 485360; further: on the % scale 0 is the no-effect control and ±100 the full control effect; nearly all actives have a fitted effect of over 60% in size
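L3MBTL1 (50 nM) pre-complexed 30 min with biotinylated H3(1-15)K9me1 peptide (75 nM), then compounds added for 30 min at room temperature; AlphaScreen streptavidin donor/nickel chelate acceptor beads (10 ug/mL final) read after 30 min dark incubation.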
JMJD2A Tudor: inhibitors of human JMJD2A Tudor domain; Potency, µM (top dose mostly 114 µM), for the others: top-dose activity change, negative = inhibition, most hits filed as inhibitors; hit rate 4.4% among 390,000; AlphaScreen JMJD2A-Tudor / H3K4me3 peptide binding; O75164; further: on the % scale 0 is the no-effect control and ±100 the full control effect; nearly all actives have a fitted effect of over 50% in size
Target sequence (O75164 whole entry, looked up, the tested form may be a part): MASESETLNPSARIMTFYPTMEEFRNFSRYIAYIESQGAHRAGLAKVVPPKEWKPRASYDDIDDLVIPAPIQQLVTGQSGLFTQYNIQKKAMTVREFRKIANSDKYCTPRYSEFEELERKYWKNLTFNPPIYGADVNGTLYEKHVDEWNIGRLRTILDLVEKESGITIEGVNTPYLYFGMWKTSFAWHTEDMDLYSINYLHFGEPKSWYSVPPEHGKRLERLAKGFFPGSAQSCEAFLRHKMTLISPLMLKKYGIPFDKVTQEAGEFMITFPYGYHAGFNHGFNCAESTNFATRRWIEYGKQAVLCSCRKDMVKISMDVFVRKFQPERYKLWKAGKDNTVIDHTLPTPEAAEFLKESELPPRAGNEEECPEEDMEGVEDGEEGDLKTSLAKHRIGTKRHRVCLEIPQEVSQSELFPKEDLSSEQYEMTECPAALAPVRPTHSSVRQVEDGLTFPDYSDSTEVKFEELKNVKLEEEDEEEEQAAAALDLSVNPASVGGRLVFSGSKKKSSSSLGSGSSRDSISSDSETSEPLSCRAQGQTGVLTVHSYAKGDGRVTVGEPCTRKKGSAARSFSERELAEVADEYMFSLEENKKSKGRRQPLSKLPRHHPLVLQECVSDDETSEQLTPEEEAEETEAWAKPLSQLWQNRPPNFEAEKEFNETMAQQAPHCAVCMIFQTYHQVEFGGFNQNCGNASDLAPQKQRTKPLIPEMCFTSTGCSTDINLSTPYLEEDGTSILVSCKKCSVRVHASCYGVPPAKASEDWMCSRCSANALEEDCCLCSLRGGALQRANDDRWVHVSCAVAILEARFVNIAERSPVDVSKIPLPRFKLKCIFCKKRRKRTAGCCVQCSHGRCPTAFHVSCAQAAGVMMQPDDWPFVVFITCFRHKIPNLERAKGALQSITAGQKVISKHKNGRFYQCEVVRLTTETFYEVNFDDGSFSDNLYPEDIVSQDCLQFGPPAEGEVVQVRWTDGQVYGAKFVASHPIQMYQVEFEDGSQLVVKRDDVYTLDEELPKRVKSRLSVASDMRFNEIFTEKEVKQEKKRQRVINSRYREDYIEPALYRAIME
Active calls of the source: *; ? = inconclusive; . = no result shown; ! = a repeat was not active; [ ] = dose if it differs, or a comment. Compounds with a hit are over-represented: about 10% of the library has one in this group of screens. The call rests on the fitted dose curve; in most records, active means well fitted curve in the direction sought with a large enough effect; inconclusive means small, poorly fitted or top-dose-only effect, or another doubt; inactive means no such curve, though single readings can be large; an effect the other way counts as inactive or inconclusive. Potency means the concentration at half of the fitted maximal effect.

SMILES | GLS inhibitor | G9a block | BAZ2B block | HP1b binding inh | L3MBTL1 block | JMJD2A Tudor
COC(=O)c1ccc(OCC2c3cc(OC)c(OC)cc3CCN2C(=O)c2ccco2)cc1 (stereo not given) | -8.8% | 50.1µM* | ? | -15.0% | -10.3% | ?
O=C(COC(=O)CNC(=O)c1ccccc1F)Nc1nnc(-c2ccccc2)o1 | -1.3% | 56.2µM* | -37.6% | 48.3% | -1.6% | -27.9%
COc1ccc(CNC(=O)c2ccc3c(c2)NC(=O)C(C)S3)cc1 (stereo not given) | -3.3% | 10µM* | -20.6% | -15.2% | -8.6% | -25.3%
CC1CCN(CC[C@H]2CCCN2S(=O)(=O)c2cccc(O)c2)CC1 | 5.4% | 25.1µM*! | 4.0% | 52.7% | 10.5% | -13.8%
CCOc1ccc(C(=O)CN2CCN(S(=O)(=O)c3ccc(OC)cc3)CC2)cc1 | -3.2% | 12.6µM* | -1.5% | 50.1% | 6.1% | -32.0%
Cc1ccc(S(=O)(=O)Nc2nc3ccccc3nc2NCc2ccco2)cc1 | -9.3% | ? | -8.0% | 39.2% | -2.2% | -20.2%
COc1ccc(/C=N/Nc2ncnc(Cl)c2N)cc1OC | 15.3% | 50.1µM* | ? | 1.7% | -5.9% | -25.0%
CC1CC(C)CN(CCOc2cccc(Cl)c2Cl)C1 (stereo not given) | 18.3% | 12.6µM* | ? | ? | 2.0% | 79.4µM*
O=C(Nc1ccccc1)c1cn(-c2ccccc2)nc1-c1ccccc1 | -0.6% | -29.7%[59 µM] | -29.3% | 1.3% | . | -18.9%
O=[N+]([O-])c1cccc(-c2ncc3ccccn23)c1 | -11.0% | -41.6% | ? | -14.6% | -3.2% | -29.9%
COc1ccc(-c2cc(C(F)(F)F)n3nc(C(=O)O)c(Cl)c3n2)cc1OC | 0.6% | 9.0%[59 µM] | ? | 15.2% | . | -16.7%
COc1cccc(NC(=O)Cn2cnc3c(nc4n3CCCCC4)c2=O)c1 | 1.3% | 7.2%[59 µM] | 5.2% | 8.7% | . | -12.9%
CCOC(=O)c1cc(C)n(CC2CCC(C(=O)Nc3cccc(C(C)=O)c3)CC2)c1C (stereo not given) | -12.8% | ? | -27.7% | 14.0% | . | -6.6%
COc1cc(CN(CC2CCCO2)C(=O)c2ccc(F)cc2)cc(OC)c1OC (stereo not given) | -8.2% | 4.0%[59 µM] | 0.0% | -0.4% | . | 0.3%
C(=N\Nc1ccccn1)/c1ccc(N2CCOCC2)cc1 | ? | -17.8% | ? | -6.3% | ? | ?
Cc1ccc(S(=O)(=O)N/N=c2\sc3ccccc3n2C)cc1 | 0.7% | 0.794µM* | -10.5% | 11.4% | 3.3% | -2.2%
CC(=O)N(Cc1ccc(F)cc1)C1=C(NCCc2ccccc2)C(=O)c2ccccc2C1=O | -6.8% | 28.2µM* | 14.1µM* | -68.4% | . | 20µM*
Cc1cc(C)cc(NC(=S)/C(=C(\[O-])c2ccc(Cl)cc2Cl)[n+]2ccc(C(C)(C)C)cc2)c1 | 1.3% | 22.8%[12.7 µM] | -16.5% | 11.0% | . | -13.6%
Cc1ccc(NC2c3ncccc3C(=O)N2c2ccccc2C)cc1C (stereo not given) | ? | ? | 20µM* | -24.6% | ? | 11.2µM*
O=C(CNCC1CCCO1)Nc1ccccc1N1CCCCCC1 (stereo not given) | 18.9% | 44.7µM* | ? | -14.0% | -3.1% | ?
CCCOc1ccc(-c2cccc(NS(=O)(=O)c3cccs3)c2)nn1 | 3.1% | 3.3%[59 µM] | -12.1% | 30.9%[57 µM] | . | -9.6%
CCc1cccc(CC)c1NC(=O)C(Cc1ccccc1)NS(=O)(=O)c1cccc2nsnc12 (stereo not given) | 0.4% | ? | . | 11.1% | . | -29.3%
CCCCn1c(N)c(N(CC(C)C)C(=O)c2cc(-c3ccc(OC)c(OC)c3)nc3ccccc23)c(=O)[nH]c1=O | 0.7% | ? | 14.8% | 18.9% | -3.8% | -9.7%
CCCCC(=O)NC(=S)Nc1c(C)cc(Br)cc1C | -4.4% | 10µM* | -22.1% | 26.0% | -1.0% | ?
O=C(CCCCCNc1nc(=S)[nH]c2ccccc12)NCCc1ccc(Cl)cc1 | -8.8% | 29.0% | -2.3% | 34.0% | 7.4% | -13.4%
O=C(NCCCN1CCOCC1)C(=O)N/N=C/c1ccccc1O | 0.9% | 29.1% | 28.2µM* | 65.3% | ? | 28.2µM*
CC(=O)N1CCc2c(sc3c2c(=O)n(-c2ccccc2)c(=O)n3CC(=O)Nc2cccc(C)c2)C1 | -12.6% | 0.2%[59 µM] | -1.0% | 18.0% | . | -18.5%
CCN(CC)CCN(C(=O)c1ccco1)c1nc2c(C)c(C)ccc2s1 | 12.4% | -26.6%[59 µM] | ? | 4.2% | . | ?
